Several values for one entry are separate records, joined by “and”; a condition that tells them apart may be missing. Equal entries are not always repeated. Results filed as inconclusive are left out. Entries that show only a call come without a potency. Some compounds were tested as several samples or in several runs, with calls that do not always agree. Activity calls are given as the source filed them. Unless noted, the call rests on the fitted dose curve; in most records, active means well fitted curve in the direction sought with a large enough effect in the repeat runs; inconclusive means weak or mixed curves; inactive means no such curve, though single readings can be large; an effect the other way counts as inactive or inconclusive.
Key:
[1] = qHTS assay to identify small molecule antagonists of the glucocorticoid receptor (GR) signaling pathway - cell viability counter screen (AID 720693); conditions: GR-bla HeLa viability, CellTiter-Glo luminescence, 18 h, with 5 nM dexamethasone present; series mostly up to 58.5 µM; further: nearly all actives have a fitted effect of over 55% in size
[2] = qHTS assay for identifying genotoxic compounds that show differential cytotoxicity against isogenic chicken DT40 cell lines with known DNA damage response pathways - wild type cell line (AID 743012); conditions: DT40 wild type chicken cells viability, CellTiter-Glo, 40 h; series mostly up to 68.4 µM; further: nearly all actives have a fitted effect of over 60% in size; further: potency means the concentration at half of the fitted maximal effect
In short: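 CellTiter-Glo luminescence readout of viability in wild type DT40 cells after 40 h compound exposure at 37 C/5% CO2; 300 cells/well; reagent incubated 30 min at room temperature before reading.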

[3] = qHTS assay for identifying genotoxic compounds that show differential cytotoxicity against isogenic chicken DT40 cell lines with known DNA damage response pathways - Rev3 mutant cell line (AID 743014); conditions: chicken DT40 Rev3-/- viability, CellTiter-Glo, 40 h; series mostly up to 68.4 µM; further: nearly all actives have a fitted effect of over 55% in size; further: potency means the concentration at half of the fitted maximal effect
[4] = qHTS assay for identifying genotoxic compounds that show differential cytotoxicity against isogenic chicken DT40 cell lines with known DNA damage response pathways - Rad54/Ku70 mutant cell line (AID 743015); conditions: DT40 Rad54/Ku70 mutant viability, CellTiter-Glo, 40 h; series mostly up to 66.8 µM; further: nearly all actives have a fitted effect of over 60% in size; further: potency means the concentration at half of the fitted maximal effect
[5] = qHTS assay to identify small molecule antagonists of the androgen receptor (AR) signaling pathway - cell viability counter screen (AID 743033; further: nearly all actives have a fitted effect of over 45% in size); conditions: AR-bla HEK293 viability, CellTiter-Glo luminescence, 16 h; series mostly up to 58.5 µM
[6] = qHTS assay to identify small molecule antagonists of the androgen receptor (AR) signaling pathway using the MDA cell line - cell viability counter screen (AID 743041; further: nearly all actives have a fitted effect of over 45% in size; further: potency means the concentration at half of the fitted maximal effect); conditions: MDA-kb2 viability, CellTiter-Fluor, 16 h, cells co-treated with R1881 androgen agonist; series mostly up to 70.3 µM
In short: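 Compound exposure lasted 16 h at 37C in MDA-kb2 AR-luc cells stimulated with R1881. Protease-based CellTiter-Fluor reagent was applied for the final 30 min and fluorescence measured.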

[7] = target: Androgen receptor (Homo sapiens) (UniProt P10275); assay: qHTS assay to identify small molecule antagonists of the androgen receptor (AR) signaling pathway (AID 743035; active means well fitted inhibition curve with a large enough effect in the signal ratio in the repeat runs, not every such curve was filed as active; the % refers to the signal ratio); conditions: HEK293 AR-UAS-bla, R1881-stimulated, beta-lactamase FRET, 16 h; series mostly up to 58.5 µM
Sequence of Androgen receptor (Homo sapiens) (P10275 whole entry, looked up): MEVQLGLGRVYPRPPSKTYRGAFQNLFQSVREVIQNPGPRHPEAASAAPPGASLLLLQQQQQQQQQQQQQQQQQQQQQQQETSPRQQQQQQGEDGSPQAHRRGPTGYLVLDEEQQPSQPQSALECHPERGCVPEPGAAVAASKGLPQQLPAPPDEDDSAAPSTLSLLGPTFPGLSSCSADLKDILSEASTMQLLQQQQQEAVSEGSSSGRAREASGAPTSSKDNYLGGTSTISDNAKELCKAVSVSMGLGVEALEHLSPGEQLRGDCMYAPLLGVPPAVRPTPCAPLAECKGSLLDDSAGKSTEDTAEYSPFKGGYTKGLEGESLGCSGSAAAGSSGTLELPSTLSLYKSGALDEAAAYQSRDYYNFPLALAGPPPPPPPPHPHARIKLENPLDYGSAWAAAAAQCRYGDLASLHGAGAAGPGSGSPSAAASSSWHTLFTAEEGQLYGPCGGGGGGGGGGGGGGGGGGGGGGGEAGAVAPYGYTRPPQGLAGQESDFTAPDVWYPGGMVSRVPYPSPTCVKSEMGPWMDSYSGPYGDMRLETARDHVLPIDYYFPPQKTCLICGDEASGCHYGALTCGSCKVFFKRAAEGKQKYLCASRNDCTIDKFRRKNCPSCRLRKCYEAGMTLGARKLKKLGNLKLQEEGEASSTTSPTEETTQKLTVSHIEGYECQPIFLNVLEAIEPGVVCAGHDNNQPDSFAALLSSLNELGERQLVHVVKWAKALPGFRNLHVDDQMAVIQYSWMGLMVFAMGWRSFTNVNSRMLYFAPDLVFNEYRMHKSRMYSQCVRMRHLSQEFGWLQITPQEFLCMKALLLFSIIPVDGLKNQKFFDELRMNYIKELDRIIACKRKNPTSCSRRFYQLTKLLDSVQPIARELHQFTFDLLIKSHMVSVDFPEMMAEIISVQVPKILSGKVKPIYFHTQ
In short: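 AR-bla HEK293 reporter cells; 4 h settle at 37C/5% CO2; compound + R1881 agonist, 16 h at 37C; LiveBLAzer B/G FRET substrate 2 h RT; fluorescence intensity read. qHTS format.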

[8] = target: Androgen receptor (Homo sapiens) (UniProt P10275); assay: qHTS assay to identify small molecule agonists of the androgen receptor (AR) signaling pathway (AID 743036; active means well fitted activation curve with a large enough effect in the signal ratio in the repeat runs, with a control signal flat, not every such curve was filed as active; the % refers to the signal ratio); conditions: HEK293 AR-UAS-bla GripTite, beta-lactamase FRET ratio, 16 h; series mostly up to 62.4 µM
In short: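 Reporter line: GeneBLAzer AR-UAS-bla-GripTite (HEK293). Steps: plate cells, 4 h rest, add compounds, 16 h at 37C, add LiveBLAzer B/G substrate, 2 h at RT, read fluorescence.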

[9] = target: Androgen receptor (Homo sapiens) (UniProt P10275); assay: qHTS assay to identify small molecule agonists of the androgen receptor (AR) signaling pathway using the MDA cell line (AID 743040; further: nearly all actives have a fitted effect of over 20% in size; further: potency means the concentration at half of the fitted maximal effect); conditions: MDA-kb2 AR-luc cells, MMTV luciferase, 16 h; series mostly up to 70.3 µM
In short: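 Testing was done with the MDA-kb2 AR-luc line, a human breast carcinoma stably transfected with MMTV-luciferase containing AR and GR response elements. Cells were exposed 16 h at 37C before ONE-Glo luminescence detection.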

[10] = target: Androgen receptor (Homo sapiens) (UniProt P10275); assay: qHTS assay to identify small molecule antagonists of the androgen receptor (AR) signaling pathway using the MDA cell line (AID 743042; further: nearly all actives have a fitted effect of over 55% in size); conditions: MDA-kb2 AR-luc, MMTV luciferase, R1881 antagonist, 16 h; series mostly up to 70.3 µM
In short: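 MDA-kb2 breast carcinoma cells carrying MMTV-luciferase (AR/GR responsive) were co-treated with compounds and the agonist R1881 for 16 h at 37C. Inhibition read as ONE-Glo luminescence; CellTiter-Fluor fluorescence measured in parallel for cytotoxicity.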

| SMILES | Potency [1] | Potency [2] | Potency [3] | Potency [4] | outcome [5] | Potency [6] | outcome [7] | outcome [8] | Potency [9] | outcome [10] |
| --- | --- | --- | --- | --- | --- | --- | --- | --- | --- | --- |
| CC1(C)[C@@H]2CC[C@@]1(C)C(=O)C2 | inactive | inactive | 4.73 µM (active) and inactive | 2.98 µM (active) and inactive | inactive | inactive | – | – | – | – |
| O=NO | inactive | inactive | inactive | inactive | inactive | inactive | – | – | – | – |
| CCCC(O)C(CC)CO (stereo not drawn) | inactive | inactive | inactive | inactive | inactive | inactive | – | – | – | – |
| O=C(O)c1cccc([N+](=O)[O-])c1 | inactive | inactive | inactive | inactive | inactive | inactive | – | – | – | – |
| O=C(O)c1[nH]n(-c2ccc(S(=O)(=O)O)cc2)c(=O)c1N=Nc1ccc(S(=O)(=O)O)cc1 | inactive | inactive | inactive | inactive | inactive | 15 µM (active) and 61.3 µM (active) and 57.1 µM (active) | – | – | – | – |
| O=c1cc[nH]c(=S)[nH]1 | inactive | inactive | inactive | inactive | inactive | inactive | – | – | – | – |
| CC(C)(Oc1ccc(C2CC2(Cl)Cl)cc1)C(=O)O (stereo not drawn) | inactive | inactive | inactive | inactive | inactive | inactive | inactive | inactive | inactive | inactive |
| CC(O)CO (stereo not drawn) | inactive | inactive | inactive | inactive and 61.1 µM (active) | inactive | inactive | – | – | – | – |
| CCCCC(CC)COC(=O)/C=C/c1ccc(OC)cc1 (stereo not drawn) | inactive | inactive | inactive | inactive | inactive | inactive | inactive | inactive | inactive | inactive |
| CC(C)[C@@H]1CC[C@@H](C)C[C@H]1O | inactive | inactive | inactive | inactive | inactive | inactive | inactive | inactive | inactive | inactive |
| NNC(=O)c1ccncc1 | inactive | inactive | inactive | inactive | inactive | inactive | – | – | – | – |
| CCCC(CCC)C(=O)O | inactive | inactive | inactive | inactive | inactive | inactive | – | – | – | – |
| CNC[C@H](O)c1cccc(O)c1 | inactive | inactive | inactive | inactive | inactive | inactive | – | – | – | – |
| Cc1cc(=O)n(-c2ccccc2)n1C | inactive | inactive | inactive | inactive | inactive | inactive | inactive | inactive | inactive | inactive |
| Cc1ccc(C)c(OCCCC(C)(C)C(=O)O)c1 | inactive | inactive | inactive | inactive | inactive | inactive | inactive | inactive | inactive | inactive |
| NC(=O)c1ccccc1O | inactive | inactive | inactive | inactive | inactive | inactive | – | – | – | – |

| SMILES | Potency [1] | Potency [2] | Potency [3] | Potency [4] | outcome [5] | Potency [6] | outcome [7] | outcome [8] | Potency [9] | outcome [10] |
| --- | --- | --- | --- | --- | --- | --- | --- | --- | --- | --- |
| CCCN(CCC)S(=O)(=O)c1ccc(C(=O)O)cc1 | inactive | inactive | inactive | inactive | inactive | inactive | inactive | inactive | – | inactive |
| C1N2CN3CN1CN(C2)C3 | inactive | inactive | inactive | inactive | inactive | inactive | inactive | inactive | inactive | inactive |
| COc1ccc2[nH]cc(CCNC(C)=O)c2c1 | inactive | inactive | inactive | inactive | inactive | inactive | – | – | – | – |
| O=C(O)c1cc(N=Nc2ccc(S(=O)(=O)Nc3ccccn3)cc2)ccc1O | inactive | inactive | inactive | inactive | inactive | inactive | – | – | – | – |
| Cc1ccc(O)cc1 | inactive | inactive | inactive | inactive | inactive | inactive | inactive | inactive | inactive | inactive |
| Oc1ccc(/C=C/c2cc(O)cc(O)c2)cc1 | inactive | 7.17 µM (active) and 30.6 µM (active) | 7.17 µM (active) and 15.5 µM (active) and 21.7 µM (active) | 9.02 µM (active) and 27.6 µM (active) and 30.6 µM (active) | inactive | inactive | – | – | 6.92 µM (active) and 2.73 µM (active) | inactive |
| CC(=O)NS(=O)(=O)c1ccc(N)cc1 | inactive | inactive | inactive | inactive | inactive | inactive | – | – | – | – |
| O=C(c1ccccc1)C(O)c1ccccc1 (stereo not drawn) | inactive | inactive | inactive | inactive | inactive | inactive | – | – | – | – |
| O=c1ccc2ccccc2o1 | inactive | inactive | inactive | inactive | inactive | inactive | – | – | – | – |
| C/C=C/c1ccc(OC)cc1 | inactive | inactive | inactive | inactive | inactive | inactive | – | – | – | – |
| c1ccc2[nH]ccc2c1 | inactive | inactive | inactive | inactive | inactive | inactive | inactive | inactive | inactive | inactive |
| Cn1cc[nH]c1=S | inactive | inactive | inactive | inactive | inactive | inactive | – | – | – | – |
| Cc1cc(=O)[nH]c(=S)[nH]1 | inactive | inactive | inactive | inactive | inactive | inactive | – | – | – | – |
| CCCCC1C(=O)N(c2ccccc2)N(c2ccccc2)C1=O | inactive | inactive | inactive | inactive | inactive | inactive | – | – | – | – |
| O=C1NC(=O)c2ccccc21 | inactive | inactive | inactive | inactive | inactive | inactive | – | – | – | – |

From PubChem BioAssay (Tox21)
